Consider eight molecules from PubChem BioAssay (EPA / NIEHS).

The source made the active and inactive calls. The calls were made as follows: active = hit-call score of the fitted dose curve at least 0.9, where 1 is the maximum; inactive = score below 0.9.

A short description of assay [1]: ATG_CRE_CIS: Attagene CIS-FACTORIAL HepG2 Assay for human cAMP Responsive Element (CRE) binding protein 3 (AID 2282926). To be noted: HepG2 CRE cis-reporter, Attagene multiplexed mRNA; actives raise or lower the signal. In short, it runs like this: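 Liver-derived HepG2, transfected with a CRE-containing reporter panel, exposed 24 h; transcript levels sized and quantified by capillary electrophoresis of labelled amplicons; signal changes either way referenced to vehicle.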

Assay [2] addresses CCAAT/enhancer-binding protein beta (Homo sapiens) (UniProt P17676). Briefly: ATG_C_EBP_CIS: Attagene CIS-FACTORIAL HepG2 Assay for human CCAAT/Enhancer Binding Protein (C/EBP) beta (AID 2282927). The conditions noted are these: HepG2 Attagene cis-factorial transcription factor reporter; actives raise or lower the signal. In short, it runs like this: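 Changes in reporter mRNA, rather than exogenous chimeric receptor activity, reflect native C/EBP signalling in transfected HepG2 cells dosed for 24 h; transcripts are detected by RT-PCR and capillary electrophoresis.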

A short description of assay [3]: ATG_CMV_CIS: Attagene CIS-FACTORIAL HepG2 Assay for human CMV (Internal Marker) (AID 2282928).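 Also: endpoint acts as a background internal control marker rather than a target.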 To be noted: HepG2 CMV promoter reporter, transcription factor profiling; actives raise or lower the signal. An outline of the steps:
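24 h chemical treatment, HepG2 with transient multi-reporter transfection; RNA → oligo(dT) RT → PCR → 6-FAM extension → HpaI digest → CE fluorescence. Bidirectional fit, DMSO negative control.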

A short description of assay [4]: ATG_DR4_LXR_CIS: Attagene CIS-FACTORIAL HepG2 Assay for human Liver X Receptor (LXR), DR4 submotif (AID 2282929). To be noted: HepG2 Attagene DR4 cis-reporter, mRNA transcription; actives raise or lower the signal. An outline of the steps:
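Fluorescence intensity of labelled reporter cDNA fragments, separated by capillary electrophoresis, gives the signal. HepG2 cells bearing cis-regulated reporter constructs were treated 24 h; activity fitted bidirectionally relative to DMSO negative control.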

In assay [5] the target is Aryl hydrocarbon receptor (Homo sapiens) (UniProt P35869). Put plainly: ATG_Ahr_CIS: Attagene CIS-FACTORIAL HepG2 Assay for human Aryl Hydrocarbon Receptor (Ahr) (AID 2282930). The conditions noted are these: HepG2 AhR cis-factorial reporter transcription; actives raise or lower the signal. An outline of the steps: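 HepG2, transient MRTU (cis) transfection, 24 h exposure. RNA → cDNA → PCR → 6-FAM primer extension → HpaI 2 h 37 C → CE. Fit: bidirectional, DMSO baseline.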
Chain of Aryl hydrocarbon receptor (Homo sapiens) (P35869 whole entry, looked up): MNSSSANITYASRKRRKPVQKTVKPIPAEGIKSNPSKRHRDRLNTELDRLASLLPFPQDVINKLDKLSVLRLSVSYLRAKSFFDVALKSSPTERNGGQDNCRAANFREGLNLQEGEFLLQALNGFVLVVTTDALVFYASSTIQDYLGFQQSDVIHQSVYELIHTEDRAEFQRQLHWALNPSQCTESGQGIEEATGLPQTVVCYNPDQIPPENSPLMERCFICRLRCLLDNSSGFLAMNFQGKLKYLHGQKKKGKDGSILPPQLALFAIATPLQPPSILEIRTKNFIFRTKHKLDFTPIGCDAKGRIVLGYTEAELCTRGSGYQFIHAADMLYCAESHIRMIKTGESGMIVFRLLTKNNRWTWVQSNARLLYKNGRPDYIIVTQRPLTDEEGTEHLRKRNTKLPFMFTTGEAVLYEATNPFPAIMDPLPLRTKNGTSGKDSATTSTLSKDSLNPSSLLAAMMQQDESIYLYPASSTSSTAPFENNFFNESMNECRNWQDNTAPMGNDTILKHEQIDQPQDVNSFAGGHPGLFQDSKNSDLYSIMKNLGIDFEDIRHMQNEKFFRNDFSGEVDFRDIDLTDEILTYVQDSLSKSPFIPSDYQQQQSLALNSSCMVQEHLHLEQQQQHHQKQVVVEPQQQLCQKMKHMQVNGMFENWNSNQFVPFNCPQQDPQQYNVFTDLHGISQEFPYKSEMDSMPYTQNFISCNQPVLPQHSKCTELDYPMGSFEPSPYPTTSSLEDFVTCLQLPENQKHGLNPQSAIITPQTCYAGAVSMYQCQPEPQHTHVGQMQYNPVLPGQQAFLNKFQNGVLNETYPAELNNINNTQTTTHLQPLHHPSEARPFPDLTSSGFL

The nature of assay [6]: ATG_AP_1_CIS: Attagene CIS-FACTORIAL HepG2 Assay for human Activator Protein 1 (AP-1) (AID 2282931). The conditions noted are these: HepG2 Attagene cis-factorial AP-1 reporter mRNA; actives raise or lower the signal. In short, it runs like this: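 Multiplexed HepG2 reporter assay, 24 h dosing. mRNA induction detected by RT-PCR plus capillary electrophoresis. Activity fitted in both directions against DMSO.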

A short description of assay [7]: ATG_AP_2_CIS: Attagene CIS-FACTORIAL HepG2 Assay for human Activator Protein 2 (AP-2) (AID 2282932). To be noted: HepG2 AP-2 cis-reporter, Attagene transcription factor profiling; actives raise or lower the signal. In short, it runs like this: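 Transiently transfected HepG2 cells are exposed to chemical for 24 h. Reporter transcripts are then measured as fluorescence following RT-PCR and capillary separation, and gain- or loss-of-signal is fitted relative to DMSO.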

The nature of assay [8]: ATG_BRE_CIS: Attagene CIS-FACTORIAL HepG2 Assay for human Bone Morphogenetic Protein (BMP) Response Element (BRE) (AID 2282933). To be noted: HepG2 BMP response element reporter, Attagene transcription factor profiling; actives raise or lower the signal. An outline of the steps: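 Gain- or loss-of-signal was derived by bidirectional fitting against DMSO controls. The signal came from reporter mRNA, measured by RT-PCR and capillary electrophoresis, in HepG2 cells transiently carrying multiple reporter units and dosed for 24 h.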

For assay [9], the target named is Transcription factor E2F1 (Homo sapiens) (UniProt Q01094). Briefly: ATG_E2F_CIS: Attagene CIS-FACTORIAL HepG2 Assay for human E2F Transcription Factor 1 (AID 2282935). The conditions noted are these: HepG2 Attagene cis-reporter, E2F reporter RNA transcripts; actives raise or lower the signal. An outline of the steps:
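Fluorescent RT-PCR products, digested with HpaI for 2 h at 37 C, are separated by capillary electrophoresis. Source RNA comes from transfected HepG2 cultures treated for 24 h.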

Assay [10] is described as follows: ATG_E_Box_CIS: Attagene CIS-FACTORIAL HepG2 Assay for human Enhancer Box (E-box) (AID 2282936). The conditions noted are these: HepG2 E-box cis-reporter transcription, actives raise or lower the signal. An outline of the steps:
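Fluorescent reporter fragments separated by capillary electrophoresis gave the signal; mRNA came from HepG2 cells transfected with cis-element reporters and treated 24 h. Curves fitted bidirectionally relative to DMSO controls.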

The nature of assay [11]: ATG_M_61_CIS: Attagene CIS-FACTORIAL HepG2 Assay for M61 Transcription Factor (Internal Marker) (AID 2282937). The conditions noted are these: HepG2 Attagene CIS-FACTORIAL M61 internal marker reporter; actives raise or lower the signal. An outline of the steps: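 Endogenous transcription factor activity in HepG2 is read through transiently transfected cis-element reporter units. After 24 h dosing, RNA undergoes reverse transcription, PCR and primer extension with 6-FAM before capillary electrophoresis; DMSO-referenced bidirectional fit.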

A short description of assay [12]: ATG_EGR_CIS: Attagene CIS-FACTORIAL HepG2 Assay for human Early Growth Response 1 (EGR1) (AID 2282938). To be noted: HepG2 Attagene CIS-FACTORIAL EGR reporter mRNA; actives raise or lower the signal. In short, it runs like this:
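Activity is taken as induction or loss of reporter mRNA versus DMSO, fitted bidirectionally. Transcripts from cis-regulated reporter units in transiently transfected HepG2 were measured after 24 h by RT-PCR with capillary electrophoresis.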

Assay [13] can be described thus: ATG_Ets_CIS: Attagene CIS-FACTORIAL HepG2 Assay for human Erythroblast Transformation Specific (ETS) (AID 2282941). To be noted: HepG2 ETS cis-reporter transcription, actives raise or lower the signal. In short, it runs like this:
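Cis-regulated reporter mRNA induction in HepG2 (transient transfection), 24 h exposure, RT-PCR plus capillary electrophoresis detection; DMSO serves as negative control and baseline.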

The target in assay [14] is Hepatocyte nuclear factor 3-beta (Homo sapiens) (UniProt Q9Y261). Put plainly: ATG_FoxA2_CIS: Attagene CIS-FACTORIAL HepG2 Assay for human Forkhead box A2 (FOXA2) (AID 2282942). To be noted: HepG2 cis-reporter transcription factor activity, 24 h; actives raise or lower the signal. In short, it runs like this: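 Reporter transcript induction is measured by fluorescence after capillary electrophoresis of RT-PCR products from HepG2 cells exposed 24 h. Cis-regulated reporter units report endogenous factor activity; curves fitted both directions against DMSO.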
Chain of Hepatocyte nuclear factor 3-beta (Homo sapiens) (Q9Y261 whole entry, looked up): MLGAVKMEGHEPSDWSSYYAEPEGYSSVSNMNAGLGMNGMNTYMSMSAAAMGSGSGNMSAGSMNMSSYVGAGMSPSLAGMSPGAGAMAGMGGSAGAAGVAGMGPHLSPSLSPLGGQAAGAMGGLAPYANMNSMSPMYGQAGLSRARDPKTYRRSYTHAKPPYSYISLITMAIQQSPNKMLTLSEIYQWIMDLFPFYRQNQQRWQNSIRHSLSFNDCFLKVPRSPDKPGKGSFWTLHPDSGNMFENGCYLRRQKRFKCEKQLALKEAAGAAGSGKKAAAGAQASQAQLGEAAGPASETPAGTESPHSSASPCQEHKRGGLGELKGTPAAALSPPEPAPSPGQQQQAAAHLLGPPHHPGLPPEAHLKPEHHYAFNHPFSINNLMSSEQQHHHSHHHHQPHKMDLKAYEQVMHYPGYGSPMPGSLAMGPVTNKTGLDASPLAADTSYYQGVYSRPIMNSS

A short description of assay [15]: ATG_FoxO_CIS: Attagene CIS-FACTORIAL HepG2 Assay for human Forkhead box O (FoxO) (AID 2282943). The conditions noted are these: HepG2 Attagene cis-reporter, FoxO element, mRNA; actives raise or lower the signal. In short, it runs like this:
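Human hepatoma HepG2 cells carry transiently introduced reporter transcription units controlled by cis promoter elements. Chemical treatment lasted 24 h, and mRNA signal was compared with DMSO.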

A short description of assay [16]: ATG_GATA_CIS: Attagene CIS-FACTORIAL HepG2 Assay for human GATA Binding Protein (AID 2282944). To be noted: HepG2 GATA cis-element reporter, Attagene multiplex mRNA; actives raise or lower the signal. In short, it runs like this:
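DMSO serves as negative control and baseline for bidirectional fitting of reporter mRNA changes. HepG2 cells bearing transiently transfected cis-promoter reporters were exposed 24 h; transcripts detected via RT-PCR and capillary electrophoresis.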

Assay [17] can be described thus: ATG_GLI_CIS: Attagene CIS-FACTORIAL HepG2 Assay for human Zinc Finger Protein GLI1 (AID 2282945). To be noted: HepG2, Attagene cis-factorial reporter mRNA, GLI element; actives raise or lower the signal. In short, it runs like this: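 Bidirectional curve fits relative to DMSO, using reporter mRNA levels from RT-PCR plus capillary electrophoresis. Cells were HepG2 transiently carrying cis-regulated reporter constructs, harvested 24 h after dosing.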

Assay [18] can be described thus: ATG_M_19_CIS: Attagene CIS-FACTORIAL HepG2 Assay for M19 Transcription Factor (Internal Marker) (AID 2282939). The conditions noted are these: HepG2 Attagene CIS-FACTORIAL M19 internal marker reporter; actives raise or lower the signal. An outline of the steps:
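Following a 24 h exposure, RNA from transfected HepG2 cells was reverse-transcribed, PCR-amplified with reporter-specific primers, end-labelled with 6-FAM and HpaI-digested before capillary separation. Values represent gain or loss versus DMSO.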

Assay [19] has as its target Bile acid receptor (Homo sapiens) (UniProt Q96RI1). Briefly: ATG_IR1_CIS: Attagene CIS-FACTORIAL HepG2 Assay for human Nuclear Receptor Subfamily 1 Group H Member 4 (NR1H4), IR1 submotif (AID 2282946). To be noted: IR1 reporter transcription, actives raise or lower the signal. An outline of the steps:
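HepG2 cells transiently transfected with multiplexed cis-element reporter units read endogenous transcription factor activity. After 24 h compound exposure, reporter mRNA was quantified by RT-PCR, fluorescent labelling, HpaI digestion and capillary electrophoresis; bidirectional fitting versus DMSO baseline.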

Assay [20] concerns the target Retinoic acid receptor alpha (Homo sapiens) (UniProt P10276). Briefly: ATG_DR5_RAR_CIS: Attagene CIS-FACTORIAL HepG2 Assay for human Retinoic Acid Receptor Alpha (RARE), DR5 submotif (AID 2282934).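 As to AC50: reporter responds to endogenous RAR alpha beta and gamma in HepG2 not RARA alone.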 To be noted: HepG2 Attagene cis-factorial RARE DR5 reporter, mRNA; actives raise or lower the signal. An outline of the steps: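 HepG2, transient cis-reporter transfection, 24 h exposure. mRNA readout: RT-PCR, FAM label, HpaI cut, capillary electrophoresis. DMSO baseline, gain/loss fitting.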

Chain of Bile acid receptor (Homo sapiens) (Q96RI1 whole entry, looked up): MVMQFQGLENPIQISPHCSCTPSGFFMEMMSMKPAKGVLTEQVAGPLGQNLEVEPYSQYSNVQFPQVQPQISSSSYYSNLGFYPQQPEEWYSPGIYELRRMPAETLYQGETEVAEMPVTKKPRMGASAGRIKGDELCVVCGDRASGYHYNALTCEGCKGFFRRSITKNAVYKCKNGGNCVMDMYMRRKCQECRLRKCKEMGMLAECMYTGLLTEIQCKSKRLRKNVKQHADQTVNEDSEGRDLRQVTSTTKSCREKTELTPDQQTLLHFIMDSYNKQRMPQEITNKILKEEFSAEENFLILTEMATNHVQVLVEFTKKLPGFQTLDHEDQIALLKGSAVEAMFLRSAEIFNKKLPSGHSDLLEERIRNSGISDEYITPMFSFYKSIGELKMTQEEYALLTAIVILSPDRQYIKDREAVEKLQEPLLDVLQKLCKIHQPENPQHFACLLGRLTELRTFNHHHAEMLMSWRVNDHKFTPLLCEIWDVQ
Chain of Transcription factor E2F1 (Homo sapiens) (Q01094 whole entry, looked up): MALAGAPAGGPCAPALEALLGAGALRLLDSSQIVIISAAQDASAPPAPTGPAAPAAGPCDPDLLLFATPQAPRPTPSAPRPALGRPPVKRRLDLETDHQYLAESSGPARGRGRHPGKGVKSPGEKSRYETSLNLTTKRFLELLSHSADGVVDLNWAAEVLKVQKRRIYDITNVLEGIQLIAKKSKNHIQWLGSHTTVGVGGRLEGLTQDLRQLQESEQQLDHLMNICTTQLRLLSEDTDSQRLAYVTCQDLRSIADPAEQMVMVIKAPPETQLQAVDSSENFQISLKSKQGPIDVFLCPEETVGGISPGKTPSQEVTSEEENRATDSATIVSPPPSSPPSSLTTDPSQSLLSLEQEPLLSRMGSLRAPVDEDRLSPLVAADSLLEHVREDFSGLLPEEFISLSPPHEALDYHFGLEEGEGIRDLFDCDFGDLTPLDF
Chain of CCAAT/enhancer-binding protein beta (Homo sapiens) (P17676 whole entry, looked up): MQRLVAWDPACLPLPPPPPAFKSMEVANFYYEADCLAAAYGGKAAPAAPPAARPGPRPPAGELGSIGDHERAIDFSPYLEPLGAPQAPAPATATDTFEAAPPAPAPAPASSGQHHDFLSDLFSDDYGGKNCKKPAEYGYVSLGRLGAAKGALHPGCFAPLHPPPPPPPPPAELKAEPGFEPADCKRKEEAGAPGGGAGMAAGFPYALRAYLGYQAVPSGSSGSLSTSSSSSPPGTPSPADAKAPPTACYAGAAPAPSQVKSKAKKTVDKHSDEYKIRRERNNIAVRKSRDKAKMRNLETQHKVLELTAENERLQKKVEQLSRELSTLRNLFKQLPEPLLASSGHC
Chain of Retinoic acid receptor alpha (Homo sapiens) (P10276 whole entry, looked up): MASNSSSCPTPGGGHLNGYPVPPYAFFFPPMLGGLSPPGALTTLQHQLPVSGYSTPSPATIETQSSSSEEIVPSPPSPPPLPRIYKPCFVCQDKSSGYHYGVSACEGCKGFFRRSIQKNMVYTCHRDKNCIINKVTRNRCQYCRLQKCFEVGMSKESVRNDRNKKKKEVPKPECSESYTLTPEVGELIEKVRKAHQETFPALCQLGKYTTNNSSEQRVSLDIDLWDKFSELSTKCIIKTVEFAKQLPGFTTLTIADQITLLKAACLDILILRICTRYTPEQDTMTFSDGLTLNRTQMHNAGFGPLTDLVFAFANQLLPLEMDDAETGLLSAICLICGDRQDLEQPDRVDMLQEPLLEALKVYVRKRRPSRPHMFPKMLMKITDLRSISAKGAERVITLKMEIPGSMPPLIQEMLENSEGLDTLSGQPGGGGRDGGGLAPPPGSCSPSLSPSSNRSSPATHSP

Turning to `C=C(C)C1CC=C(C)C(=O)C1` (stereo not given), the molecule was called inactive in assay [1], in assay [2], in assay [3], in [4], in assay [5] and in assay [6]. The molecule was called inactive in [7], in assay [8], in assay [9], in [10], in [11] and in [12]. In addition, the call in [13], in assay [14], in assay [15], in [16] and in assay [17] was inactive.

In the case of `CCCCCCOCCOCCO`, the call in assay [1], in assay [2], in [3], in assay [4], in assay [5] and in [6] was inactive. The call in [7], in assay [8], in assay [9], in assay [10], in assay [11] and in assay [12] was inactive. Moreover, the outcome in assay [18], in assay [13], in assay [14], in assay [15], in [16] and in assay [17] was inactive. For the same molecule, the call in assay [19] was inactive.

Turning to `Oc1c(Cl)cc(Cl)c(Cl)c1Cc1c(O)c(Cl)cc(Cl)c1Cl`, the molecule was called inactive in assay [1], in [4], in assay [6], in assay [10], in assay [11] and in assay [18]. Moreover, the result in [14], in assay [15], in assay [16], in [17] and in assay [19] was inactive. In addition, the AC50 in [2] was 561 nM (active); in assay [3] it was 11100 nM (active); in assay [5], 5860 nM (active); in [7], 1980 nM (active); in assay [8] it was 5370 nM (active); in assay [20] it was 527 nM (active). For the same molecule, in assay [13], the AC50 was 878 nM (active).

Regarding `CCCCOC(=O)CCCCCCCC(=O)OCCCC`, the result in assay [1], in assay [2], in assay [3], in assay [4], in assay [5] and in [6] was inactive. The molecule was classed as inactive in [7], in [8], in assay [9], in assay [10], in assay [11] and in assay [18]. Further, the result in assay [13], in [14], in assay [16], in assay [17] and in [19] was inactive.

In the case of `COc1ccc(N)c([N+](=O)[O-])c1`, the result in [1], in assay [2], in assay [3], in assay [4], in assay [5] and in assay [6] was inactive. The result in assay [7], in assay [8], in assay [9], in [10], in [11] and in assay [12] was inactive. The call in assay [13], in assay [15] and in [19] was inactive.

`C/C=C(\C)C(=O)OCCc1ccccc1`: the call in assay [1], in assay [2], in [3], in assay [4], in assay [5] and in [6] was inactive. The outcome in [7], in [8], in assay [9], in assay [10], in [12] and in assay [18] was inactive. Also, the molecule was called inactive in assay [13], in [14], in assay [15], in assay [17] and in [19].

As to `C=C1C[C@]23C[C@@]1(O)CC[C@H]2[C@@]12C=C[C@H](O)[C@@](C)(C(=O)O1)[C@H]2[C@@H]3C(=O)O`, the molecule was classed as inactive in assay [1], in assay [2], in [3], in [4], in assay [5] and in assay [6]. Also, the molecule was called inactive in assay [7], in [8], in assay [9], in assay [10], in assay [11] and in assay [12]. Further, the molecule was classed as inactive in assay [18], in assay [13], in assay [14], in assay [15], in [16] and in assay [17]. The molecule was called inactive in [19].

As for `NC1CCCCC1N` (stereo not given), the molecule was called inactive in [1], in [2], in assay [3], in assay [4], in assay [5] and in assay [6]. The molecule was classed as inactive in assay [7], in assay [8], in [20], in assay [11], in [12] and in [18]. In addition, the molecule was called inactive in assay [13], in assay [14], in assay [15], in assay [16], in assay [17] and in assay [19].

By AC50 is commonly meant the concentration at which the activity in the assay is half-maximal.
